Results filed as inconclusive are left out. Activity calls are given as the source filed them. The calls were made as follows: active = hit-call score of the fitted dose curve at least 0.9, where 1 is the maximum; inconclusive = response in the unintended direction; inactive = score below 0.9.

This passage reports outcome and AC50 results from PubChem BioAssay (EPA / NIEHS).

Sequence of human Elastase, ELANE (gene 1991) (P08246 whole entry, looked up): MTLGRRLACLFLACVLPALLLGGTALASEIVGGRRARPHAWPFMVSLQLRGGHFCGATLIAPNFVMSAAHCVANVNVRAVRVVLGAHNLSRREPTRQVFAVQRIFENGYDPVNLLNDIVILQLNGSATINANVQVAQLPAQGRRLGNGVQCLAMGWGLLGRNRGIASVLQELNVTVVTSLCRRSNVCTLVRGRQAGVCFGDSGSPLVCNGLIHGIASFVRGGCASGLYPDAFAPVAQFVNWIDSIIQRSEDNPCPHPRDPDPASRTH
Sequence of human Caspase 8 (CASP8), CASP8 (gene 841) (Q14790 whole entry, looked up): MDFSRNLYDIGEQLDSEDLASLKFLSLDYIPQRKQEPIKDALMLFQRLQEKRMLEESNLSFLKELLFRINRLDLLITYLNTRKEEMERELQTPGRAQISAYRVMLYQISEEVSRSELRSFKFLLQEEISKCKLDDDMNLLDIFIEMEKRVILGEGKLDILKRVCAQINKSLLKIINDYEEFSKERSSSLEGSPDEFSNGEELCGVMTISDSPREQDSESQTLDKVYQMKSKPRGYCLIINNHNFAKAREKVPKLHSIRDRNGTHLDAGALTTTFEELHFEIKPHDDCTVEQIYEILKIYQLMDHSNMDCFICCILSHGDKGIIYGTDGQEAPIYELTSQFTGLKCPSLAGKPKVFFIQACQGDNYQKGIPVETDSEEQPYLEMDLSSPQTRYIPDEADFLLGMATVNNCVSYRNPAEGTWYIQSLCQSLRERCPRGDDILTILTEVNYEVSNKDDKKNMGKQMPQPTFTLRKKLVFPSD

One assay addresses human Caspase 8 (CASP8), CASP8 (gene 841) (UniProt Q14790). The experiment in a line: NVS_ENZ_hCASP8: NovaScreen (NVS) Enzymatic Assay for human Caspase 8 (CASP8) (AID 2283146). Put shortly: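 The primary screen tested compounds in duplicate at a single 25 uM concentration, with actives followed up in concentration series. Activity of recombinant (E. coli) protease was measured by fluorescence 1 h post-dose, as signal loss against DMSO.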
Take `c1ccc2cc3c(ccc4ccccc43)cc2c1`: the molecule was called inactive.
In the case of `Oc1cc2ccccc2c2ccccc12`, the call was inactive.
As for `C=C(C)C(=O)OCCC(F)(F)C(F)(F)C(F)(F)C(F)(F)C(F)(F)C(F)(F)F`, the AC50 was 1.96 µM (active).

For the next assay, the target named is human Casein Kinase 1-delta (CK1D), CSNK1D (gene 1453) (UniProt P48730). The experiment in a line: NVS_ENZ_hCK1D: NovaScreen (NVS) Enzymatic Assay for human Casein Kinase 1-delta (CK1D) (AID 2283148). Put shortly: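 Recombinant human CK1-delta, cell-free; fluorescent substrate with electrophoretic mobility-shift separation of product, read 1 h after dosing. Single 25 uM duplicate screen, then concentration-response up to 50 uM; loss of signal vs DMSO.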
Sequence of human Casein Kinase 1-delta (CK1D), CSNK1D (gene 1453) (P48730 whole entry, looked up): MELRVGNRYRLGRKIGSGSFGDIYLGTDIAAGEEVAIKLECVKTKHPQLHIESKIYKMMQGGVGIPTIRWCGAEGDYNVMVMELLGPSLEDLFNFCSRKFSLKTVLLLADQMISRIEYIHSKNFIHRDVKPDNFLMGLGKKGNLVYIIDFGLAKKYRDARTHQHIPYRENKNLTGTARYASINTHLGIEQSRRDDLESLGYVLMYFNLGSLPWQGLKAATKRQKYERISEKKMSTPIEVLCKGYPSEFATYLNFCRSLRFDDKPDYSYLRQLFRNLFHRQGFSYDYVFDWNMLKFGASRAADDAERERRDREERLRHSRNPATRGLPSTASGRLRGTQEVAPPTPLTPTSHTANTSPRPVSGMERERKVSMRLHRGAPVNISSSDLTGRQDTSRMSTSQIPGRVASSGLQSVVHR
As for `CCCCCCCCCCCCc1ccccc1S(=O)(=O)O`, the AC50 was 17.4 µM (active).
As to `O=C(O)c1ccccc1C(c1ccc(O)cc1)c1ccc(O)cc1`, the result was inactive.
Same read-out and setting: under `COCC(C)OCC(C)O` (configuration not stated) stands “inactive”.
On to `CCN(CC)CCNc1ccc(CNC=O)c2sc3ccc(OC)cc3c(=O)c12`, for which the half-maximal activity concentration (AC50) was 6.5 µM (active).
As to `O=c1c(-c2ccc(O)cc2)coc2cc(O)ccc12`, the outcome was inactive.
Still for that read-out and setting: the result for `O=C(O)Cc1cc(I)c(Oc2cc(I)c(O)c(I)c2)c(I)c1` reads “inactive”.

For a further assay, the target named is human Colony Stimulating Factor 1 Receptor (CSF1R), CSF1R (gene 1436) (UniProt P07333). The experiment in a line: NVS_ENZ_hCSF1R: NovaScreen (NVS) Enzymatic Assay for human Colony Stimulating Factor 1 Receptor (CSF1R) (AID 2283150). How it is done: NVS_ENZ_hCSF1R is a biochemical, single-readout assay that uses extracted gene-proteins in a cell-free assay. Measurements were taken 1 hour after chemical dosing in a 384-well plate.NVS_ENZ_hCSF1R is one of one assay component(s) measured or calculated from the NVS_ENZ_hCSF1R assay. It is designed to make measurements of enzyme activity, a form of enzyme reporter, as detected with fluorescence intensity signals by Fluorescence and electrophoretic mobility shift technology.Data from the assay component NVS_ENZ_hCSF1R was analyzed into 1 assay endpoint. This assay endpoint, NVS_ENZ_hCSF1R, was analyzed in the positive analysis fitting direction relative to DMSO as the negative control and baseline of activity. Using a type of enzyme reporter, loss-of-signal activity can be used to understand changes in the enzymatic activity as they relate to the gene CSF1R. Furthermore, this assay endpoint can be referred to as a primary readout, because this assay has produced multiple assay endpoints where this one serves a enzymatic activity function. To generalize the intended target to other relatable targets, this assay endpoint is annotated to the kinase intended target family, where the subfamily is receptor tyrosine kinase.
Sequence of human Colony Stimulating Factor 1 Receptor (CSF1R), CSF1R (gene 1436) (P07333 whole entry, looked up): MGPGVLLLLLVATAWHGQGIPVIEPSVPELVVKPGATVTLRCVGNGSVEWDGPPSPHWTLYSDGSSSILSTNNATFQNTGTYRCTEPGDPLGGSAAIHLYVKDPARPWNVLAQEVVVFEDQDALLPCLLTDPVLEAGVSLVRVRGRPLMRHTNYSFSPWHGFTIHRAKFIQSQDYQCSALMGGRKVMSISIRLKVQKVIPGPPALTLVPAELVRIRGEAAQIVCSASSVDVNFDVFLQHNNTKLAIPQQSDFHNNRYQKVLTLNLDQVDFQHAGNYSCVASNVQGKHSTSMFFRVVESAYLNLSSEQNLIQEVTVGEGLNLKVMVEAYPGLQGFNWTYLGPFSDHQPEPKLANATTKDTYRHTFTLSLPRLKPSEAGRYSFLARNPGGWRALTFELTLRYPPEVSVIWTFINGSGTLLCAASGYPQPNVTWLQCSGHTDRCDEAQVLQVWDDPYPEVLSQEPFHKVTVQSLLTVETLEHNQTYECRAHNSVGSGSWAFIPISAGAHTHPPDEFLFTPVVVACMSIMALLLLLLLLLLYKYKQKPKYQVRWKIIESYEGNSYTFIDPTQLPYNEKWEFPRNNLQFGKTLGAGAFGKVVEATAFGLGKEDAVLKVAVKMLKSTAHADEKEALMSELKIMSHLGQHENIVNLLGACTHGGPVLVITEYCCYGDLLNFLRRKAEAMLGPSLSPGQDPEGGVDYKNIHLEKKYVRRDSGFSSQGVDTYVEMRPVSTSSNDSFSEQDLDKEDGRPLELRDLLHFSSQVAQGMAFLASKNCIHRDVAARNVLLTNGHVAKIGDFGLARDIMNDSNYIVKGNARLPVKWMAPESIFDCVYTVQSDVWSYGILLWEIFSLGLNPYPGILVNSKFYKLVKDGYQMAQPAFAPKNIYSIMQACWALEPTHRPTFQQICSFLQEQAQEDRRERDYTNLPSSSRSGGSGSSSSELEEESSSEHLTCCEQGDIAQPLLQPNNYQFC
(§1) Binding assays used specific radioligands (tritiated, iodinated) with non-radioactive competitive displacement ligands in agonist or antagonist protocols (as indicated) and various reference compounds and inhibitors to titrate specific binding to receptors and transporters. Most enzyme assays (CYPs, kinases, phosphatases, proteases, HDACs) used recombinant protein and specific substrates (fluorescence mostly, some colorimetric and radioactive) and inhibitors, followed by a biochemical separation of substrate and product. All assays for the biochemical HTS were initially run in duplicate at a single concentration (10 uM for CYP450 assays and 25 uM for all others). Assay-chemical combinations meeting a pre-defined threshold (e.g., 30% inhibition and other criteria defined below) were then run in singleton concentration-response format with maximum concentration of 20 uM for CYPs and 50 uM for all others. Each assay was run with positive and negative controls, and concurrent controls on every plate. The follow-up (secondary) screen tested active chemical-pairs in concentration series, as well as a few additional assays not tested in the primary screen, some selected negative inactives, and several cases re-run in the concentration series for confirmatory purposes.
In the case of `Cc1cc(CCN2CCN(c3nsc4ccccc34)CC2)cc2c1NC(=O)CC2(C)C`, the molecule was classed as inactive.
As to `CCCCCCCCCCCCc1ccccc1S(=O)(=O)O`, the concentration at half-maximal activity (AC50) is 17.3 µM (active).
As to `CCCOC(=O)c1ccc(O)cc1`, the outcome was inactive.
Turning to `COCC(C)OCC(C)O` (configuration not stated), the call was inactive.
As for `N#C[C@@H]1CC(F)(F)CN1C(=O)CNC1CC2CCC(C1)N2c1ncccn1` (some centres not stated), the molecule was classed as inactive.
On to `O=C(O)Cc1cc(I)c(Oc2cc(I)c(O)c(I)c2)c(I)c1`, for which the call was inactive.

In the next assay the target is human Dual Specificity Protein Phosphatase 3 (DUSP3), DUSP3 (gene 1845) (UniProt P51452). Briefly: NVS_ENZ_hDUSP3: NovaScreen (NVS) Enzymatic Assay for human Dual Specificity Protein Phosphatase 3 (DUSP3) (AID 2283152). Put shortly: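 Cell-free fluorescence-intensity enzyme activity assay with recombinant protein and substrate; loss of signal fitted relative to DMSO baseline. Primary screen in duplicate at 25 uM, actives then run in concentration series; measured 0 h after dosing.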
Sequence of human Dual Specificity Protein Phosphatase 3 (DUSP3), DUSP3 (gene 1845) (P51452 whole entry, looked up): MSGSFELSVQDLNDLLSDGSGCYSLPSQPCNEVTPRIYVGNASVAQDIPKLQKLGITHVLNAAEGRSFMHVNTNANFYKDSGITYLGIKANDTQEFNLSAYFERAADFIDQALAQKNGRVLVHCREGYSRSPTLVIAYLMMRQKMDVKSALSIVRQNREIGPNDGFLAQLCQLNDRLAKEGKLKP
For the molecule `ClC1=C(Cl)C(Cl)(Cl)C(Cl)=C1Cl`, the AC50 is 16.3 µM (active).
Consider `CCCCCCCCCCCCCCCS(=O)(=O)Oc1ccccc1`, for which the call was inactive.
Take `CC(C)(C)CC(C)(C)c1ccc(O)c(-n2nc3ccccc3n2)c1`: the AC50 was 10.6 µM (active).
Consider `NC(=O)N1C(=O)C(C(=O)c2cc(Cl)cs2)c2cc(F)c(Cl)cc21` (configuration not stated), for which the concentration at half-maximal activity (AC50) was 12.2 µM (active).
As for `Cc1oc(-c2ccccc2)nc1CCOc1ccc(C[C@H](Nc2ccccc2C(=O)c2ccccc2)C(=O)O)cc1`, the AC50 was 14.9 µM (active).
Turning to `CCCCCCCCOC(=O)CCCCCCCCC(=O)OCCCCCCCC`, the call was inactive.
On to `O=C(O)Cc1cc(I)c(Oc2cc(I)c(O)c(I)c2)c(I)c1`, for which the concentration at half-maximal activity (AC50) is 11 µM (active).
The same measure, in the same setting: under `CCCOc1sc(C(=O)N2CCC(c3cc(CN)ccc3F)CC2)c(C)c1Br` stands 7.33 µM (active).
For `CC#C[C@]1(O)CC[C@H]2[C@@H]3CCC4=CC(=O)CCC4=C3[C@@H](c3ccc(N(C)C)cc3)C[C@@]21C`, the outcome was inactive.
The same measure, in the same setting: under `CCCCC(CC)COC(=O)CCCCC(=O)OCC(CC)CCCC` (configuration not stated) stands “inactive”.

Another assay has as its target human Elastase, ELANE (gene 1991) (UniProt P08246). Briefly: NVS_ENZ_hElastase: NovaScreen (NVS) Enzymatic Assay for human Elastase (AID 2283153). How it is done: NVS_ENZ_hElastase is a biochemical, single-readout assay that uses extracted gene-proteins from Human neutrophils in a cell-free assay. Measurements were taken 1.5 hours after chemical dosing in a 96-well plate.NVS_ENZ_hElastase is one of one assay component(s) measured or calculated from the NVS_ENZ_hElastase assay. It is designed to make measurements of enzyme activity, a form of enzyme reporter, as detected with absorbance signals by Spectrophotometry technology.Data from the assay component NVS_ENZ_hElastase was analyzed into 1 assay endpoint. This assay endpoint, NVS_ENZ_hElastase, was analyzed in the positive analysis fitting direction relative to DMSO as the negative control and baseline of activity. Using a type of enzyme reporter, loss-of-signal activity can be used to understand changes in the enzymatic activity as they relate to the gene ELANE. Furthermore, this assay endpoint can be referred to as a primary readout, because this assay has produced multiple assay endpoints where this one serves a enzymatic activity function. To generalize the intended target to other relatable targets, this assay endpoint is annotated to the protease intended target family, where the subfamily is serine protease.
as §1
Turning to `CCCCCCCCCCCCc1ccccc1S(=O)(=O)O`, the AC50 was 38 µM (active).
`CCCCCCCCCCCCCCCS(=O)(=O)Oc1ccccc1`: the call was inactive.
Turning to `NC(=O)N1C(=O)C(C(=O)c2cc(Cl)cs2)c2cc(F)c(Cl)cc21` (configuration not stated), the AC50 was 16.9 µM (active).
As to `Cc1oc(-c2ccccc2)nc1CCOc1ccc(C[C@H](Nc2ccccc2C(=O)c2ccccc2)C(=O)O)cc1`, the AC50 was 10.6 µM (active).
The same measure, in the same setting: under `c1ccc2cc3c(ccc4ccccc43)cc2c1` stands 46.9 µM (active); under `O=C(O)Cc1cc(I)c(Oc2cc(I)c(O)c(I)c2)c(I)c1`, 18.5 µM (active); under `CC#C[C@]1(O)CC[C@H]2[C@@H]3CCC4=CC(=O)CCC4=C3[C@@H](c3ccc(N(C)C)cc3)C[C@@]21C`, 2.18 µM (active).

What is called AC50 is the midpoint of the concentration-response curve, whichever way the signal moves.
